Assay results published in the supplement of paper PMC8877412.
Structures can show the parent of a compound that is named as a salt. ± gives the uncertainty stated by the source.

tested on: NCC-PMP1-C1; experiment: cell viability relative to DMSO control; higher = less growth inhibition; conditions: 10 µM; 72 h
Description: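 NCC-PMP1-C1 pseudomyxoma peritonei cells were seeded in 384-well plates coated with Matrigel and MEF (1e4 cells). Viability was read after 72 h by CCK-8 and expressed as % of the DMSO control, mean ± SD of duplicates.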

SMILES	cell viability [%]
COC(=O)N[C@H](C(=O)N[C@@H](Cc1ccccc1)[C@@H](O)CN(Cc1ccc(-c2ccccn2)cc1)NC(=O)[C@@H](NC(=O)OC)C(C)(C)C)C(C)(C)C [Atazanavir Sulfate]	109 ± 1.1
CC(C)c1nc(CN(C)C(=O)N[C@@H](CCN2CCOCC2)C(=O)N[C@H](CC[C@H](Cc2ccccc2)NC(=O)OCc2cncs2)Cc2ccccc2)cs1 [Cobicistat (GS-9350)]	83.8 ± 3.1
CCN(CC)CCNC(=O)c1c(C)[nH]c(/C=C2\C(=O)Nc3ccc(F)cc32)c1C [Sunitinib Malate]	50.6 ± 16
CC(C)(C#N)c1cc(Cn2cncn2)cc(C(C)(C)C#N)c1 [Anastrozole]	110 ± 6.5
CNC(=O)c1cc(Oc2ccc(NC(=O)Nc3ccc(Cl)c(C(F)(F)F)c3)cc2)ccn1 [Sorafenib]	-8.05 ± 0.27
CN1c2cc(O)c(N=NC(N)=O)cc2CC1S(=O)(=O)O (stereo not given) [Carbazochrome sodium sulfonate (AC-17)]	90.4 ± 9.1
CC(=O)O[C@]1(C(C)=O)CC[C@H]2[C@@H]3C=C(C)C4=CC(=O)CC[C@]4(C)[C@H]3CC[C@@]21C [Megestrol Acetate]	91.4 ± 16
CC#CCn1c(N2CCC[C@@H](N)C2)nc2c1c(=O)n(Cc1nc(C)c3ccccc3n1)c(=O)n2C [Linagliptin]	94.5 ± 11
C[C@@H]1CCN(C(=O)CC#N)C[C@@H]1N(C)c1ncnc2[nH]ccc12	77.2 ± 22
COc1ccc(/C=C/C(=O)Nc2ccccc2C(=O)O)cc1OC [Tranilast]	111 ± 20
O=c1[nH]c(=O)n(C2CCCO2)cc1F (stereo not given)	108 ± 3.1
Cc1ccc(NC(=O)c2ccc(CN3CCN(C)CC3)cc2)cc1Nc1nccc(-c2cccnc2)n1 [Imatinib (STI571)]	92.3 ± 6.7
Cc1ccc(F)c(NC(=O)Nc2ccc(-c3cccc4[nH]nc(N)c34)cc2)c1 [Linifanib (ABT-869)]	45.2 ± 6.3
C/C=C1\NC(=O)[C@H]2CSSCC/C=C/[C@H](CC(=O)N[C@H](C(C)C)C(=O)N2)OC(=O)[C@H](C(C)C)NC1=O [Romidepsin (FK228, Depsipeptide)]	22.2 ± 22
C#Cc1cccc(Nc2ncnc3cc(OCCOC)c(OCCOC)cc23)c1 [Erlotinib]	66.7 ± 5.8
COc1cc(Nc2c(C#N)cnc3cc(OCCCN4CCN(C)CC4)c(OC)cc23)c(Cl)cc1Cl [Bosutinib (SKI-606)]	52.4 ± 0.73
C=CC(=O)N1CCC[C@@H](n2nc(-c3ccc(Oc4ccccc4)cc3)c3c(N)ncnc32)C1	59 ± 5.5
COC(=O)C[C@](O)(CCCC(C)(C)O)C(=O)O[C@@H]1C(OC)=C[C@]23CCCN2CCc2cc4c(cc2[C@H]13)OCO4 [Homoharringtonine]	-1.02 ± 0.42
CNC(=O)c1ccc(-c2cnc3ncc(Cc4ccc5ncccc5c4)n3n2)cc1F	108 ± 9.8
Nc1nc2[nH]cnc2c(=S)[nH]1 [Thioguanine]	88.9 ± 9.4

SMILES	cell viability [%]
CCCCCCNC(=O)n1cc(F)c(=O)[nH]c1=O [Carmofur]	96.6 ± 12
CC(C)(C)c1cc(NC(=O)Nc2ccc(-c3cn4c(n3)sc3cc(OCCN5CCOCC5)ccc34)cc2)no1 [Quizartinib (AC220)]	78.9
CNNCc1ccc(C(=O)NC(C)C)cc1 [Procarbazine HCl]	100 ± 22
COc1cc2/c(=N/c3ccc(Br)cc3F)nc[nH]c2cc1OCC1CCN(C)CC1 [Vandetanib (ZD6474)]	54.7 ± 4.9
Cn1nnc2c(C(N)=O)ncn2c1=O [Temozolomide]	118 ± 5.8
C/C(=C\c1csc(C)n1)[C@@H]1C[C@@H]2O[C@]2(C)CCC[C@H](C)[C@H](O)[C@@H](C)C(=O)C(C)(C)[C@@H](O)CC(=O)N1	73.7 ± 4.9
COc1c2occc2cc2ccc(=O)oc12 [Methoxsalen]	92.6 ± 16
CCOc1cc(C(C)(C)C)ccc1C1=N[C@@](C)(c2ccc(Cl)cc2)[C@@](C)(c2ccc(Cl)cc2)N1C(=O)N1CCN(CCCS(C)(=O)=O)CC1	52.5 ± 3.1
COc1cc([C@@H]2c3cc4c(cc3[C@@H](O[C@@H]3O[C@@H]5CO[C@@H](c6cccs6)O[C@H]5[C@H](O)[C@H]3O)[C@H]3COC(=O)[C@H]23)OCO4)cc(OC)c1O [Teniposide]	13.5 ± 1.5
CC(=O)OCC(CCn1cnc2cnc(N)nc21)COC(C)=O [Famciclovir]	94.3 ± 12
CNC(=O)c1ccc(N2C(=S)N(c3ccc(C#N)c(C(F)(F)F)c3)C(=O)C2(C)C)cc1F [Enzalutamide (MDV3100)]	99.7 ± 15
CN1CCN(c2ccc(C(=O)Nc3n[nH]c4ccc(Cc5cc(F)cc(F)c5)cc34)c(NC3CCOCC3)c2)CC1 [Entrectinib (RXDX-101)]	-0.545 ± 0.059
Cc1cn(-c2cc(NC(=O)c3ccc(C)c(Nc4nccc(-c5cccnc5)n4)c3)cc(C(F)(F)F)c2)cn1 [Nilotinib (AMN-107)]	70.1 ± 16
CC(=O)O[C@@]12CO[C@@H]1C[C@H](O)[C@@]1(C)C(=O)[C@H](O)C3=C(C)[C@@H](OC(=O)[C@H](O)[C@@H](NC(=O)OC(C)(C)C)c4ccccc4)C[C@@](O)([C@@H](OC(=O)c4ccccc4)[C@H]21)C3(C)C [Docetaxel]	72.1 ± 2.1
COc1cc(Nc2ncc(F)c(Nc3ccc4c(n3)N(COP(=O)(O)O)C(=O)C(C)(C)O4)n2)cc(OC)c1OC [Fostamatinib (R788)]	4.92 ± 3.4
Nc1cccc2c1CN(C1CCC(=O)NC1=O)C2=O (stereo not given) [Lenalidomide]	106 ± 3.2
CN(C)C/C=C/C(=O)Nc1cc2c(Nc3ccc(F)c(Cl)c3)ncnc2cc1O[C@H]1CCOC1 [Afatinib (BIBW2992)]	12.4 ± 2.3
N#Cc1ccc(C(c2ccc(C#N)cc2)n2cncn2)cc1 [Letrozole]	129 ± 29
COc1ccc2[nH]c([S@@+]([O-])Cc3ncc(C)c(OC)c3C)nc2c1 [Esomeprazole Sodium]	108 ± 1.5
CC1=C(/C=C/C(C)=C/C=C/C(C)=C/C(=O)O)C(C)(C)CCC1 [Tretinoin]	129 ± 16
